Measured potencies and affinities stand elsewhere. Calls of active or inactive are those of the source.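 How the source made its calls: active means fitted half-maximal dose no more than twice the top valid tested dose, for compounds that lower signal; inconclusive means fit invalid, or curve flat with activity between -70 and -30; inactive means potency past limit, curve flat within ±30, or signal increasing.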
Biological target: NAD-dependent protein deacylase sirtuin-5, mitochondrial (Homo sapiens) (UniProt Q9NXA8)
Sequence (Q9NXA8 whole entry, looked up): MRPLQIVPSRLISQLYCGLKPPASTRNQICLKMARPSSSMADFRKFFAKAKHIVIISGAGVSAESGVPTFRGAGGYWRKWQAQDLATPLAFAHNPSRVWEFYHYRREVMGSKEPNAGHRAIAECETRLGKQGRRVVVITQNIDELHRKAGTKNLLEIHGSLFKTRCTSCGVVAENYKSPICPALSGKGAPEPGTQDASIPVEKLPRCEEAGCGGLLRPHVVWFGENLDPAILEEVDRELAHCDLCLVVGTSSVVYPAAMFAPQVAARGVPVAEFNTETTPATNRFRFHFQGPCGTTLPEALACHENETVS
Test: blockers of sirtuin-5 peptide desuccinylation – biochemical, fluorescence imaging, cherry-pick, set 6, dose response (AID 720597);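 further: lower AMC signal can also come from blocking the trypsin step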
Conditions: Purified SirT5, succinyl-peptide-AMC/trypsin fluorescence; series mostly up to 15 µM

outcome, inactive:
COc1ccc(NC(=O)N(C)C[C@@H]2Oc3cc(C#CCC(C)C)ccc3S(=O)(=O)N([C@@H](C)CO)C[C@@H]2C)cc1
CC(C)C#Cc1cnc2c(c1)C(=O)N([C@@H](C)CO)C[C@H](C)[C@@H](CN(C)C(=O)CN1CCOCC1)O2
O=S(=O)(c1ccc(F)cc1)N1CCCCN2[C@H](CO)[C@@H](c3ccc(-c4ccccc4F)cc3)[C@H]2C1
CCCN(C)C[C@@H]1Oc2cc(-c3ccccc3OC)ccc2S(=O)(=O)N([C@H](C)CO)C[C@@H]1C
C[C@H]1CN([C@@H](C)CO)C(=O)Cc2cc(NC(=O)Nc3ccc(F)cc3)ccc2O[C@H]1CN(C)C
COc1cccc(S(=O)(=O)N(C)C[C@H]2Oc3cc(C4=CCCC4)ccc3S(=O)(=O)N([C@H](C)CO)C[C@H]2C)c1
C[C@H](O)C#Cc1ccc2c(c1)O[C@H](CN(C)Cc1ccc(-c3ccccc3)cc1)[C@H](C)CN([C@H](C)CO)S2(=O)=O
C[C@H](CO)N1C[C@H](C)[C@H](CN(C)S(C)(=O)=O)Oc2c(NC(=O)c3ccncc3)cccc2C1=O
CN(C)C(=O)[C@@H]1[C@@H](CO)[C@@H]2Cn3c(ccc(-c4ccccc4)c3=O)[C@H]1N2CCc1ccccc1
CC1C(=O)N2CCCc3cc(S(=O)(=O)N4CCCC4)cc1c32 (centres undefined)
C[C@@H]1CN([C@@H](C)CO)S(=O)(=O)c2ccc(-c3cccc(F)c3)cc2O[C@@H]1CN(C)S(=O)(=O)c1ccc(F)cc1
CCS(=O)(=O)N1CC2(C1)CN(S(=O)(=O)c1cn(C)cn1)[C@@H](CO)c1[nH]c3cc(OC)ccc3c12
Cc1ccc(S(=O)(=O)N(C)C[C@@H]2Oc3ncc(C#Cc4ccc(C(F)(F)F)cc4)cc3C(=O)N([C@H](C)CO)C[C@@H]2C)cc1
C[C@@H]1CN([C@@H](C)CO)S(=O)(=O)c2ccc(C3=CCCCC3)cc2O[C@H]1CN(C)S(=O)(=O)c1ccc(F)cc1
CCN(C[C@H]1[C@@H](c2ccc(-c3ccccc3F)cc2)[C@@H](CO)N1C(C)=O)C(C)=O
C[C@@H]1CN([C@H](C)CO)S(=O)(=O)c2ccc(C#Cc3ccc(F)cc3)cc2O[C@@H]1CN(C)C(=O)NC1CCCCC1
COc1ccc(S(=O)(=O)Nc2ccc3c(c2)C(=O)N([C@H](C)CO)C[C@H](C)[C@@H](CN(C)Cc2ccc(Oc4ccccc4)cc2)O3)cc1
Cc1noc(C)c1NC(=O)Nc1ccc2c(c1)C(=O)N([C@H](C)CO)C[C@@H](C)[C@@H](CN(C)Cc1ccc(C(=O)Nc3ccccc3N)cc1)O2
Cc1noc(C)c1NC(=O)N[C@@H]1C=C[C@@H](CC(=O)Nc2ccccc2)O[C@H]1CO
CCCC#Cc1ccc([C@@H]2[C@H]3CN(S(=O)(=O)Cc4ccccc4)CCCCN3[C@H]2CO)cc1
CCCNC(=O)N1[C@@H](CO)[C@@H](c2ccccc2)C12CN(C(=O)CC1CC1)C2
C[C@H]1CN([C@@H](C)CO)S(=O)(=O)c2ccc(/C=C/c3ccccc3)cc2O[C@@H]1CN(C)C(=O)Nc1ccc(F)cc1
COc1ccc(S(=O)(=O)N(C)C[C@@H]2Oc3c(NS(C)(=O)=O)cccc3C(=O)N([C@@H](C)CO)C[C@H]2C)cc1
C[C@@H]1CN([C@@H](C)CO)C(=O)c2cc(NS(=O)(=O)c3ccc(F)cc3)ccc2O[C@@H](C)CCCCO[C@@H]1CN(C)S(=O)(=O)c1ccc(Cl)cc1
COc1ccc(S(=O)(=O)Nc2ccc3c(c2)C(=O)N([C@H](C)CO)C[C@H](C)[C@H](CN(C)Cc2ccc(C(F)(F)F)cc2)OCCCC[C@H](C)O3)cc1
Cc1ccc(S(=O)(=O)N(C)C[C@H]2OCCCC[C@H](C)Oc3ccc(NS(=O)(=O)c4ccc(Cl)cc4)cc3C(=O)N([C@H](C)CO)C[C@H]2C)cc1
O=C(NCC[C@@H]1CC[C@@H](NC(=O)C2CC2)[C@@H](CO)O1)c1cc(Cl)cc(Cl)c1
COc1ccc(NC(=O)N(C)C[C@H]2Oc3cc(C#CCC(C)C)ccc3S(=O)(=O)N([C@H](C)CO)C[C@@H]2C)cc1
O=S(=O)(c1ccc(F)cc1)N1CCCCN2[C@@H](CO)[C@H](c3ccc(C#CC4CCCC4)cc3)[C@@H]2C1
C[C@H](CO)N1C[C@H](C)[C@H](CN(C)C(=O)Nc2ccc(C(F)(F)F)cc2)OCCCC[C@H](C)Oc2ccc(NS(=O)(=O)c3ccc(Cl)cc3)cc2C1=O
C[C@@H]1CN([C@H](C)CO)C(=O)c2cccc(NC(=O)c3ccncc3)c2O[C@@H]1CN(C)S(C)(=O)=O
COc1ccc(S(=O)(=O)Nc2ccc3c(c2)C(=O)N([C@H](C)CO)C[C@H](C)[C@H](CN(C)Cc2ccc(C(F)(F)F)cc2)OCCCC[C@@H](C)O3)cc1
COc1ccc(S(=O)(=O)N(C)C[C@H]2Oc3cc(C#CC4CCCC4)ccc3S(=O)(=O)N([C@@H](C)CO)C[C@@H]2C)cc1
Cc1noc(C)c1S(=O)(=O)Nc1ccc2c(c1)CC(=O)N([C@H](C)CO)C[C@H](C)[C@H](CN(C)Cc1ccncc1)O2
CCCC#Cc1ccc([C@H]2[C@H]3CN(C(=O)Cc4cccnc4)CC(=O)N3[C@H]2CO)cc1
COCC(=O)N1C[C@@H]2[C@H](c3ccccc31)[C@H](CO)N2Cc1cc(F)ccc1F
C[C@H](CO)N1C[C@H](C)[C@@H](CN(C)Cc2ccc(Oc3ccccc3)cc2)Oc2ccc(NS(=O)(=O)c3ccc(Cl)cc3)cc2CC1=O
C[C@@H]1CN([C@H](C)CO)C(=O)c2cccc(N(C)C)c2O[C@@H]1CN(C)C(=O)NC1CCCCC1
O=C(NCC[C@H]1CC[C@H](NC(=O)C2CC2)[C@H](CO)O1)c1cc(Cl)cc(Cl)c1

Source: PubChem BioAssay AID720597 (Broad Institute, 2013)
